The subject of test [1] is ERN1.
For test [2], the system named is FAK.
The test system of test [3] is FER.
Test [4] deals with FRK.
Test [5] concerns FGFR1.
Test [6] deals with FLT3.
For test [7], the system named is GSG2.
Test [8] relates to IKBKB.
For test [9], the system named is HCK.

As for `Cc1ccc(CNC(=O)N2CCC[C@]3(CCN(Cc4ccc(Cl)c(Cl)c4)C3)C2)cc1` [GSK2850163], the Kinases covered result in test [1] is recorded as “ERN1”.
`CCCNC(=O)c1ccc(Nc2ncc(C(F)(F)F)c(Nc3ccccc3C(C)=O)n2)c(Br)c1` [BI00801818]: the Kinases covered result in test [2] was “FAK”.
With `CNC(=O)c1c(F)cccc1Nc1nc(Nc2cc3c(cc2OC)CCN3C(=O)CN(C)C)nc2[nH]ccc12` [GSK1838705], the Kinases covered result in test [3] is reported as “FER”.
With `CCc1cc(Nc2nccc(-c3c(-c4ccc(OC)c(C(=O)Nc5c(F)cccc5F)c4)nc4ccccn34)n2)c(OC)cc1N1CCC(N2CCN(S(C)(=O)=O)CC2)CC1` [GSK1904529], the values for the Kinases covered entry in test [3] and in test [4] were “FER” and “FRK”, respectively.
In the case of `COc1cc(OC)cc(-c2cc3cnc(N)nc3nc2NC(=O)NC(C)(C)C)c1` [PFE-PKIS 3], the Kinases covered result in [5] was “FGFR1”.
Turning to `Cn1ccc2ncnc(Oc3ccc(NC(=O)Nc4ccccc4)cc3)c21` [TPKI-69], in test [6], the Kinases covered entry is on record as “FLT3”.
Regarding `COc1cc2c(cc1OC)C(=C(Nc1ccccc1)c1cccc(CN)c1)C(=O)N2` [BIBF0846CL], the Kinases covered result in test [6] is listed as “FLT3”.
As for `COc1cc(N2CCN(C)CC2)ccc1Nc1ncc2c(n1)N(C)c1ccccc1C(=O)N2` [XMD8-87], the Kinases covered result in test [4] is “FRK”.
As to `c1ccc(-c2cc3ccncc3cc2OC2CCNCC2)cc1` [GSK1122999], the Kinases covered entry in test [7] is “GSG2”; in test [8] it was “IKBKB”.
`COc1cc2ncnc(Nc3cccc(Cl)c3F)c2cc1O[C@H]1CC[C@H]([C@@H]2NCCNC2=O)CC1` [BI00133844]: in [9], the Kinases covered entry is “HCK”.
